Source: PubChem BioAssay AID1159580 (chemical genetic matrix, 2015)
“And” between values parts separate entries of the source, which are not always exact repeats. Identical values can stand only once. In all, about 5,500 compounds went through this assay and about 2,000 (36%) were called active. Roughly 18% stayed inconclusive and do not appear here. Rule as the data show it: active = normalized growth mostly below about 0.91 (no sharp cut-off); inconclusive = no clear call, values can overlap the other calls; inactive = mostly above about 0.92. This is one part of the list.

Assay: chemical genetic growth profiling, strain panel (AID 1159580);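 also: tested at 20 µM; growth read once vehicle control cultures reached saturation at 30 °C; 1 = growth at the plate median or of vehicle wells; lower values mean less growth of the strain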
Details: S. cerevisiae deletion strains, growth OD

Measured: normalized growth

CC1CCCC(C)N1NC(=O)c1ccc(Cl)c(S(N)(=O)=O)c1 (stereo unspecified)
inactive: locus YAL013W, strain DEP1, hits give low values 1 | locus YAL021C, strain ccr4, hits give low values 1 | locus YAL026C, strain drs2, hits give low values 1.03 | locus YAL030W, strain snc1, hits give low values 0.989 | locus YBL061C, strain skt5, hits give low values 1.02 | locus YBR009C, strain hhf1, hits give low values 1.02 | locus YBR021W, strain FUR4, hits give low values 1.09 | locus YBR023C, strain chs3, hits give low values 1.01 | locus YBR171W, strain sec66, hits give low values 1.03 | locus YBR229C, strain ROT2, hits give low values 0.996 | locus YBR231C, strain swc5, hits give low values 1.05 | locus YBR279W, strain paf1, hits give low values 1 | locus YCL011C, strain gbp2, hits give low values 0.932 | locus YCL016C, strain dcc1, hits give low values 1.02 | locus YCL029C, strain bik1, hits give low values 0.974 | locus YCL069W, strain vba3, hits give low values 1 | locus YCR088W, strain abp1, hits give low values 1.01 | locus YDL005C, strain med2, hits give low values 1.01 | locus YDL035C, strain GPR1, hits give low values 1.01 | locus YDL040C, strain nat1, hits give low values 1.01 | locus YDL074C, strain BRE1, hits give low values 0.991 | locus YDL101C, strain DUN1, hits give low values 0.983 | locus YDL134C, strain PPH21, hits give low values 1 | locus YDL185W, strain tfp1, hits give low values 0.964 | locus YDL192W, strain arf1, hits give low values 0.988 | locus YDR001C, strain nth1, hits give low values 1.01 | locus YDR069C, strain doa4, hits give low values 1.01 | locus YDR101C, strain arx1, hits give low values 0.99 | locus YDR137W, strain rgp1, hits give low values 1.01 | locus YDR150W, strain NUM1, hits give low values 0.992 | locus YDR159W, strain sac3, hits give low values 1.02 | locus YDR162C, strain NBP2, hits give low values 0.997 | locus YDR195W, strain ref2 1 | locus YDR297W, strain sur2, hits give low values 1.01 | locus YDR318W, strain mcm21, hits give low values 1 | locus YDR334W, strain swr1, hits give low values 1.02 | locus YDR335W, strain msn5, hits give low values 1.02 | locus YDR388W, hits give low values 0.998 | locus YDR392W, strain spt3, hits give low values 1.03 | locus YDR502C, strain sam2, hits give low values 0.993 | locus YEL003W, strain gim4, hits give low values 1.02 | locus YEL037C, strain rad23, hits give low values 1.02 | locus YEL061C, strain CIN8 (second series), hits give low values 1.01 | locus YEL061C, strain CIN8, hits give low values 1 | locus YER015W, strain faa2, hits give low values 1.02 | locus YER016W, strain bim1, hits give low values 1.02 | locus YER110C, hits give low values 0.983 | locus YER111C, strain swi4, hits give low values 1.01 | locus YER155C, strain BEM2 (second series), hits give low values 1.04 | locus YER155C, strain BEM2, hits give low values 1 | locus YER167W, strain BCK2, hits give low values 0.997 | locus YFR010W, strain ubp6, hits give low values 1.03 | locus YGL078C, strain dbp3, hits give low values 0.997 | locus YGL086W, strain mad1, hits give low values 1 | locus YGL167C, strain pmr1, hits give low values 1.01 | locus YGL173C, strain kem1, hits give low values 1.03 | locus YGL227W, strain vid30, hits give low values 1.02 | locus YGL240W, strain doc1, hits give low values 1.01 | locus YGL248W, strain PDE1, hits give low values 1 | locus YGL253W, strain hxk2, hits give low values 1.02 | locus YGR078C, strain PAC10, hits give low values 0.983 | locus YGR135W, strain pre9, hits give low values 0.993 | locus YGR229C, strain SMI1, hits give low values 0.991 | locus YGR252W, strain gcn5, hits give low values 1.2 | locus YHR013C, strain ard1, hits give low values 1.01 | locus YHR027C, strain rpn1, hits give low values 1.01 | locus YHR030C, strain SLT2, hits give low values 0.998 and 0.962 | locus YHR079C, strain IRE1 (second series), hits give low values 0.985 | locus YHR079C, strain IRE1, hits give low values 0.949 | locus YHR094C, strain hxt1, hits give low values 0.986 | locus YHR129C, strain ARP1, hits give low values 0.984 | locus YHR142W, strain chs7, hits give low values 1.01 | locus YHR200W, strain rpn10, hits give low values 1 | locus YIL066C, strain RNR3, hits give low values 0.995 | locus YIL073C, strain SPO22, hits give low values 0.874 | locus YIL125W, strain kgd1, hits give low values 0.956 | locus YIR030C, strain dcg1, hits give low values 0.998 | locus YJL092W, strain hpr5, hits give low values 1.02 | locus YJL095W, strain BCK1 (second series), hits give low values 1.01 | locus YJL095W, strain BCK1, hits give low values 0.972 and 0.992 | locus YJL115W, strain asf1, hits give low values 1.01 | locus YJL129C, strain trk1, hits give low values 1.03 | locus YJL134W, strain LCB3, hits give low values 0.993 | locus YJL154C, strain vps35, hits give low values 1.02 | locus YJL164C, strain tpk1, hits give low values 1 | locus YJL166W, strain qcr8, hits give low values 0.989 | locus YJL168C, strain set2, hits give low values 0.993 | locus YJL187C, strain SWE1 (second series), hits give low values 0.966 | locus YJR043C, strain POL32, hits give low values 0.982 | locus YJR066W, strain TOR1, hits give low values 0.962 | locus YJR075W, strain HOC1, hits give low values 0.985
